From paper PMC4336329 (PLoS ONE, 2015)
About 14,000 (4.5%) of roughly 310,000 compounds showed an effect of 50% or more. Effects have a minus sign here. The entries come from a sample that favours strong results as a whole.

Target: human ether-à-go-go-related gene (hERG) potassium channel (human, UniProt Q12809)
Assay: primary screen, population patch clamp on CHO cells stably expressing hERG; higher = less effect of the substance
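Also: peak tail current of the secondary pulse compared with the same well before compound.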

Sequence of human ether-à-go-go-related gene (hERG) potassium channel (Q12809 whole entry, looked up): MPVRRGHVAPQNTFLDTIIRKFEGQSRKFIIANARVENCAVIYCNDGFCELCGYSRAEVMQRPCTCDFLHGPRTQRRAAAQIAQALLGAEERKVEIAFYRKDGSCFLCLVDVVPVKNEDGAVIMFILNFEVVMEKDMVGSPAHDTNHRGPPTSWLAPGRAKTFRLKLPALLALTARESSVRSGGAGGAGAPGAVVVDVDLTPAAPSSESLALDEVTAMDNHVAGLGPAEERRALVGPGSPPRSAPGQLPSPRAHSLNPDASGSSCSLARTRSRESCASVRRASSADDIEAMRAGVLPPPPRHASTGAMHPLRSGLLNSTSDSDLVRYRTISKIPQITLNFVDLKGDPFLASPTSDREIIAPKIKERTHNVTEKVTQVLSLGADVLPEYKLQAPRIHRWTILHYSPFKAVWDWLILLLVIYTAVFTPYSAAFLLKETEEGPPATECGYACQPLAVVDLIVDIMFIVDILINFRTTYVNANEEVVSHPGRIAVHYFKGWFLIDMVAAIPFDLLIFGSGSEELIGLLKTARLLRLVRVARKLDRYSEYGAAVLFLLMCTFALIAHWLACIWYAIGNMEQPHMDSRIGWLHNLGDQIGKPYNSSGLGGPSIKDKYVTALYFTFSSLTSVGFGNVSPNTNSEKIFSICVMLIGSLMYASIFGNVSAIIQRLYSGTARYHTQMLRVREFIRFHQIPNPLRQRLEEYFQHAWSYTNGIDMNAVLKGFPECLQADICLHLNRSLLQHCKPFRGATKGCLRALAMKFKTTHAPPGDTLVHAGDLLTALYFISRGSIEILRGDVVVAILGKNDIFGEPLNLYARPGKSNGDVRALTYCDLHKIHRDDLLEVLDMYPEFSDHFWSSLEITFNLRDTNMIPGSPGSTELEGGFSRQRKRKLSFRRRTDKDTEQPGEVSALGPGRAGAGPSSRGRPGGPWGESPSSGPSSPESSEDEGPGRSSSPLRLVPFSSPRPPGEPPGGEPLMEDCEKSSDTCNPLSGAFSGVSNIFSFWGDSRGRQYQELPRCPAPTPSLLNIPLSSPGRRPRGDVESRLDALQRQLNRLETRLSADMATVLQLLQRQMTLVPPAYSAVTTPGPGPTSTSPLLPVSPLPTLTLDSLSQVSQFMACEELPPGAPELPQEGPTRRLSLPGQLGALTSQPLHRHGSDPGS

| SMILES | hERG current change (%, negative = inhibition) at 10uM |
| --- | --- |
| CC(C)Oc1ccc(CN2CCC(n3nccc3NC(=O)C3CC3)CC2)cc1 | -79.4% |
| O=C(c1ccco1)N1N=C(c2ccc(Br)cc2)CC1c1ccco1 (centres unmarked) | 18.5% |
| Cc1cccc(C(=O)Oc2csc(=S)n2C(=O)c2cccc(C)c2)c1 | 6.76% |
| O=C(NCc1ccc(Cl)cc1)C1CCCN(c2ncnc3c2nc2n3CCCCC2)C1 (centres unmarked) | -55.4% |
| O=C(NCc1ccccc1)C1(CC2CC(c3ccccc3)=NO2)CCNCC1 (centres unmarked) | -7.21% |
| O=[N+]([O-])c1cccc(Nc2c3ccccc3nc3ccccc23)c1 | -11.5% |
| Cc1ccc(C#CC[N+](C)(C)CC#Cc2ccccc2)cc1.[Br-] | -75.9% |
| CS(=O)(=O)O.O=C(O)c1ccc2c(c1)c1c3n2CCNC3CCC1 (centres unmarked) | 20.7% |
| CCOc1ccc(-n2c(CC)nc3ccccc3c2=O)cc1 | 1.33% |
| CCCn1cnc2cc(NCc3ccccc3O)ccc21 | -0.21% |
| CCOC(=O)c1ccc(NC(=O)N2C3CCCC2CC(NC(C)=O)C3)cc1 (centres unmarked) | -11.6% |
| COC(=O)C1CN(C(=O)COc2cc(C)c(Cl)c(C)c2)c2ccccc2O1 (centres unmarked) | 18.9% |
| Cc1oc(-c2cccc(F)c2)nc1CN1CCCN(C(=O)c2ccco2)CC1 | -74.7% |
| NC(=O)c1ccc(NC(=O)CN2CCN(Cc3ccccc3)CC2)cc1 | -0.874% |
| CSc1ccc(C(=O)C2CCCN(C(=O)c3nn(C)c(=O)c4ccccc34)C2)cc1 (centres unmarked) | -64.9% |
| COC(=O)N/N=C/c1cn(CCCOc2ccccc2)c2ccccc12 | -4.14% |
| O=C(C#Cc1ccccc1)NCc1ccccc1F | -2.39% |
| Cc1nnc(-c2cnn(C)c2N)n1Cc1ccc2c(c1)OCO2 | 5.96% |
| Cc1ccc(CNC(=O)C2CCCN(c3ncnc4c3nc3n4CCCCC3)C2)cc1 (centres unmarked) | -49% |
| O=C(Nc1cccc([N+](=O)[O-])c1)c1cccc(C(=O)Nc2cccc([N+](=O)[O-])c2)c1 | 24.1% |
| Nc1nc(-c2ccccc2)c(-c2ccccc2)s1 | -2.18% |

| SMILES | hERG current change (%, negative = inhibition) at 10uM |
| --- | --- |
| CN(C)CCN1C(=O)C(O)=C(C(=O)c2ccco2)C1c1ccccc1F (centres unmarked) | 11.9% |
| COc1ccc(C(=O)C2CCCN(Cc3ccc(C#CCCO)cc3)C2)c(OC)c1 (centres unmarked) | -51.2% |
| Cc1cc(Cl)c(OCCCNCc2ccccc2)c(Br)c1.O=C(O)C(=O)O | -51.8% |
| CCCc1cc(=O)[nH]c(SCC(=O)Nc2nc3ccc(OCC)cc3s2)n1 | 22.8% |
| CN(c1ccccc1)S(=O)(=O)c1cccc(NC(=O)c2ccc(=O)[nH]c2)c1 | -11.7% |
| CCOC(=O)c1c(NC(=O)CCS(=O)(=O)c2ccccc2)sc2c1CCN(C)C2.Cl | -52.5% |
| CCC(=O)c1c[nH]c(C(=O)NCCCn2ccnc2)c1 | 9.18% |
| CCOCCCNC(=O)c1cn(CC)c2ccc(S(=O)(=O)N(C)C3CCCCC3)cc2c1=O | -55.7% |
| NS(=O)(=O)c1ccc(CCNC(=O)c2ccc(Cl)cc2[N+](=O)[O-])cc1 | 16.7% |
| Cc1c(-c2ccccc2)[n+](=O)c(-c2ccco2)c(C)n1[O-] | 7.02% |
| CC(=O)Oc1ccc2nc(-c3ccc(Br)o3)oc(=O)c2c1 | 21.5% |
| CC1(C)Cc2c(C#N)c(NCCCO)nc(-c3ccccc3)c2CO1 | -56% |
| CC(Oc1cccc(Cl)c1)C(=O)Nc1cc(S(=O)(=O)N2CCOCC2)ccc1N1CCCC1 (centres unmarked) | -24.8% |
| CC(C(=O)OCC(=O)Nc1ccc2c(c1)OCO2)N1C(=O)c2ccccc2C1=O (centres unmarked) | -12.4% |
| COc1cccc(NC(=O)CN(C)C(C)C(=O)Nc2ccc(C#N)cc2)c1 (centres unmarked) | -59.3% |
| COc1ccc(-c2nnc(NC(=O)c3ccc([N+](=O)[O-])o3)o2)c(OC)c1 | 19.2% |
| CSc1ccc(NC(=O)NCc2ccccc2)cc1 | 19% |
| Cc1c(Cl)cccc1Nc1nc(N)nc(CN2CCc3ccccc3C2)n1 | -33% |
| CCNc1nc(NCC)n2c(SCC(=O)Nc3ccccc3Cl)nnc2n1 | 11% |
| O=C(OCC(=O)N1N=C(c2ccc(Cl)cc2)CC1c1ccco1)c1ccco1 (centres unmarked) | 27.4% |
| Cl.O=C(c1coc2ccc(O)c(CN3CCOCC3)c12)C1CC1 | 12.3% |

| SMILES | hERG current change (%, negative = inhibition) at 10uM |
| --- | --- |
| CCc1cc(C(=O)N2CCCC(C(=O)c3cccc(OC(C)C)c3)C2)n(C)n1 (centres unmarked) | -6.49% |
| CC12CCC3c4ccc(O)cc4CCC3C1CC(O)C2O (centres unmarked) | 19.5% |
| CC(=O)c1ccc(NC(=O)C2CCCN(c3ncnc4c3nc3n4CCCCC3)C2)cc1 (centres unmarked) | -24.1% |
| Cc1cccc(C)c1NC(=O)CN(C)CC(=O)N(C)CC(=O)Nc1ccccc1Br | 14% |
| CC1(C)c2ccccc2N2CC(=O)NC21/C=C/c1ccco1 (centres unmarked) | 2.9% |
| OCCN1CCN(c2ncnc3c2c(-c2ccccc2)cn3-c2ccc(Br)cc2)CC1 | -15.2% |
| CCN(CC)CCNc1ncnc2c1sc1nc(N3CCOCC3)c3c(c12)CCCC3 | -32.8% |
| CC1=C(C(=O)Nc2ccccc2)C(c2ccc(O)cc2)N2C(=O)CSC2=N1 (centres unmarked) | 3.47% |
| CC(C)Cn1c(N)c(C(=O)COC(=O)c2ccc(O)cc2O)c(=O)n(C)c1=O | 8.34% |
| Cc1cc(Br)ccc1NC(=O)c1cnc(N2CCN(c3ccccn3)CC2)c2ccccc12 | 10% |
| O=C(CCc1ccccc1)Nc1cc(NC(=O)CCc2ccccc2)cc(C(=O)O)c1 | -22% |
| CN1CCN(c2ccc([N+](=O)[O-])cc2Cl)CC1 | -52.2% |
| CC1(C(=O)N/N=C/c2ccc3c(c2)OCO3)CC1(Br)Br (centres unmarked) | -5.57% |
| Cc1cc(N=Nc2ccc(Cl)cc2)cc(CN2CCOCC2)c1O | 11.6% |
| N=c1c2c3c(sc2ncn1CCN1CCOCC1)CCCCC3 | -42.9% |
| CSc1ccc(CNC(=O)C(C)n2nc(C)c3c(C)n(-c4ccccc4)nc3c2=O)cc1 (centres unmarked) | -38.2% |
| CCOCCN1CCN(C2c3ccccc3CSc3ccccc32)CC1.O=C(O)C(=O)O (centres unmarked) | -30.3% |
| CS(=O)(=O)N1CCN(c2ccc(NC(=O)CSc3ccc(Cl)cc3)cc2)CC1 | -0.247% |
| O=C(CCc1ccccc1)N1CCCN(C(=O)CCc2ccccc2)CC1 | -51.5% |
| Clc1cccc(CNCCc2c[nH]c3ccccc23)c1.O=C(O)C(=O)O | -14% |
